What was measured:
Details in all cases: Compound Concentration (nM):1000
[1] = tested on: ACVR2B
[2] = tested on: ACVRL1
[3] = tested on: T1, ADCK3
T1 construct: gene CABC1

[4] = tested on: ADCK4
[5] = tested on: AKT1
[6] = tested on: AKT2
[7] = tested on: AKT3
[8] = tested on: ALK(C1156Y)
[9] = tested on: ALK(L1196M)
[10] = tested on: ALK
[11] = tested on: T2, AMPK-alpha1
T2 construct: gene PRKAA1

[12] = tested on: T3, AMPK-alpha2
T3 construct: gene PRKAA2

[13] = tested on: ANKK1
[14] = tested on: T4, ARK5
T4 construct: gene NUAK1

[15] = tested on: T5, ASK1
T5 construct: gene MAP3K5

[16] = tested on: T6, ASK2
T6 construct: gene MAP3K6

[17] = tested on: AURKA
[18] = tested on: AURKB
[19] = tested on: AURKC
[20] = tested on: AXL
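Also: KINOMEscan scanMAX binding as percent activity remaining versus control; lower means stronger binding.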

Compound: NS(=O)(=O)c1ccc(N/N=C2\C(=O)Nc3ccc(-c4cnco4)cc32)cc1 [GW276655]
- Percent Control [1]: 100%
- Percent Control [2]: 100%
- Percent Control [3]: 100%
- Percent Control [4]: 100%
- Percent Control [5]: 84%
- Percent Control [6]: 65%
- Percent Control [7]: 100%
- Percent Control [8]: 97%
- Percent Control [9]: 100%
- Percent Control [10]: 83%
- Percent Control [11]: 95%
- Percent Control [12]: 100%
- Percent Control [13]: 65%
- Percent Control [14]: 100%
- Percent Control [15]: 100%
- Percent Control [16]: 85%
- Percent Control [17]: 70%
- Percent Control [18]: 66%
- Percent Control [19]: 65%
- Percent Control [20]: 100%

Compound: Cl.O=S1CCN(Cc2ccc(-c3ccc4ncnc(Nc5ccc(OCc6ccccc6)c(F)c5)c4c3)o2)CC1 [GW576924A]
- Percent Control [1]: 100%
- Percent Control [2]: 94%
- Percent Control [3]: 100%
- Percent Control [4]: 100%
- Percent Control [5]: 100%
- Percent Control [6]: 100%
- Percent Control [7]: 100%
- Percent Control [8]: 100%
- Percent Control [9]: 100%
- Percent Control [10]: 100%
- Percent Control [11]: 100%
- Percent Control [12]: 100%
- Percent Control [13]: 88%
- Percent Control [14]: 100%
- Percent Control [15]: 100%
- Percent Control [16]: 69%
- Percent Control [17]: 100%
- Percent Control [18]: 100%
- Percent Control [19]: 100%
- Percent Control [20]: 100%

Compound: CN1CCN(C(=O)c2ccc(NC(=O)Nc3ccc(N(C)c4ccnc(Nc5ccc(CS(C)(=O)=O)cc5)n4)cc3)cc2)CC1.Cl [GW830263A]
- Percent Control [1]: 94%
- Percent Control [2]: 79%
- Percent Control [3]: 100%
- Percent Control [4]: 47%
- Percent Control [5]: 100%
- Percent Control [6]: 100%
- Percent Control [7]: 100%
- Percent Control [8]: 64%
- Percent Control [9]: 83%
- Percent Control [10]: 76%
- Percent Control [11]: 82%
- Percent Control [12]: 87%
- Percent Control [13]: 28%
- Percent Control [14]: 78%
- Percent Control [15]: 100%
- Percent Control [16]: 67%
- Percent Control [17]: 0%
- Percent Control [18]: 0.4%
- Percent Control [19]: 0.2%
- Percent Control [20]: 9.7%

Compound: CCc1ccc(Oc2nccc(-c3c(-c4ccc(F)cc4)ncn3C3CCNCC3)n2)cc1 [SB-242719]
- Percent Control [1]: 100%
- Percent Control [2]: 97%
- Percent Control [3]: 100%
- Percent Control [4]: 100%
- Percent Control [5]: 88%
- Percent Control [6]: 100%
- Percent Control [7]: 100%
- Percent Control [8]: 100%
- Percent Control [9]: 98%
- Percent Control [10]: 96%
- Percent Control [11]: 100%
- Percent Control [12]: 99%
- Percent Control [13]: 83%
- Percent Control [14]: 100%
- Percent Control [15]: 84%
- Percent Control [16]: 66%
- Percent Control [17]: 81%
- Percent Control [18]: 100%
- Percent Control [19]: 98%
- Percent Control [20]: 100%

Compound: CC(C)COC(=O)c1ccc2c(c1)/C(=C/Nc1ccc(S(N)(=O)=O)cc1)C(=O)N2 [GW416981X]
- Percent Control [1]: 100%
- Percent Control [2]: 100%
- Percent Control [3]: 100%
- Percent Control [4]: 100%
- Percent Control [5]: 100%
- Percent Control [6]: 100%
- Percent Control [7]: 100%
- Percent Control [8]: 93%
- Percent Control [9]: 94%
- Percent Control [10]: 100%
- Percent Control [11]: 100%
- Percent Control [12]: 92%
- Percent Control [13]: 44%
- Percent Control [14]: 97%
- Percent Control [15]: 100%
- Percent Control [16]: 85%
- Percent Control [17]: 66%
- Percent Control [18]: 65%
- Percent Control [19]: 35%
- Percent Control [20]: 100%

Compound: NS(=O)(=O)c1ccc(N/N=C2\C(=O)Nc3ccc(C(=O)NCCc4c[nH]cn4)cc32)cc1 [GW300660X]
- Percent Control [1]: 100%
- Percent Control [2]: 100%
- Percent Control [3]: 100%
- Percent Control [4]: 100%
- Percent Control [5]: 100%
- Percent Control [6]: 100%
- Percent Control [7]: 100%
- Percent Control [8]: 92%
- Percent Control [9]: 91%
- Percent Control [10]: 100%
- Percent Control [11]: 100%
- Percent Control [12]: 100%
- Percent Control [13]: 59%
- Percent Control [14]: 80%
- Percent Control [15]: 100%
- Percent Control [16]: 65%
- Percent Control [17]: 72%
- Percent Control [18]: 55%
- Percent Control [19]: 99%
- Percent Control [20]: 100%

Compound: COc1cc(C=NNc2ncnc3c2cnn3-c2ccccc2)ccc1O [GW513184X]
- Percent Control [1]: 82%
- Percent Control [2]: 67%
- Percent Control [3]: 95%
- Percent Control [4]: 0%
- Percent Control [5]: 100%
- Percent Control [6]: 100%
- Percent Control [7]: 100%
- Percent Control [8]: 100%
- Percent Control [9]: 100%
- Percent Control [10]: 100%
- Percent Control [11]: 100%
- Percent Control [12]: 100%
- Percent Control [13]: 48%
- Percent Control [14]: 84%
- Percent Control [15]: 100%
- Percent Control [16]: 100%
- Percent Control [17]: 33%
- Percent Control [18]: 96%
- Percent Control [19]: 59%
- Percent Control [20]: 60%

Compound: COc1ccc2[nH]c3c4[nH]c5ccc(OC)cc5c4c4c(c3c2c1)C(=O)NC4=O [GW296115X]
- Percent Control [1]: 44%
- Percent Control [2]: 100%
- Percent Control [3]: 100%
- Percent Control [4]: 75%
- Percent Control [5]: 72%
- Percent Control [6]: 84%
- Percent Control [7]: 98%
- Percent Control [8]: 25%
- Percent Control [9]: 70%
- Percent Control [10]: 55%
- Percent Control [11]: 44%
- Percent Control [12]: 54%
- Percent Control [13]: 71%
- Percent Control [14]: 25%
- Percent Control [15]: 83%
- Percent Control [16]: 86%
- Percent Control [17]: 57%
- Percent Control [18]: 16%
- Percent Control [19]: 17%
- Percent Control [20]: 30%

Compound: Nc1ncnc2occ(-c3ccc(NC(=O)Nc4cc(C(F)(F)F)ccc4F)cc3)c12 [GW770249X]
- Percent Control [1]: 100%
- Percent Control [2]: 100%
- Percent Control [3]: 100%
- Percent Control [4]: 100%
- Percent Control [5]: 100%
- Percent Control [6]: 100%
- Percent Control [7]: 100%
- Percent Control [8]: 41%
- Percent Control [9]: 74%
- Percent Control [10]: 36%
- Percent Control [11]: 100%
- Percent Control [12]: 86%
- Percent Control [13]: 32%
- Percent Control [14]: 100%
- Percent Control [15]: 100%
- Percent Control [16]: 80%
- Percent Control [17]: 66%
- Percent Control [18]: 5.7%
- Percent Control [19]: 35%
- Percent Control [20]: 0%

Compound: CCS(=O)(=O)c1ccc(OC)c(Nc2ncc(-c3cccc(F)c3)o2)c1 [GW621970X]
- Percent Control [1]: 100%
- Percent Control [2]: 49%
- Percent Control [3]: 100%
- Percent Control [4]: 100%
- Percent Control [5]: 100%
- Percent Control [6]: 100%
- Percent Control [7]: 100%
- Percent Control [8]: 88%
- Percent Control [9]: 97%
- Percent Control [10]: 73%
- Percent Control [11]: 100%
- Percent Control [12]: 91%
- Percent Control [13]: 100%
- Percent Control [14]: 100%
- Percent Control [15]: 100%
- Percent Control [16]: 75%
- Percent Control [17]: 100%
- Percent Control [18]: 89%
- Percent Control [19]: 100%
- Percent Control [20]: 97%
